ELG1 genotoxic: inducers of genotoxicity in HEK293T ELG1-luciferase cells. HEK293T ELG1-luciferase reporter, luminescence, 16 h. Potency, µM (series often up to 46 µM), for inactives: at the highest dose activity change, positive = activation, hits mostly activators. hit rate 1.3% among 330,000. AID 504466; note: % of control where 0% means no effect; nearly all actives have a fitted effect of over 60% in size
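Genotoxic stress is detected as increased luminescence from luciferase-tagged ELG1 in HEK293T cells, measured with ONE-Glo after a 16 hr treatment at 37 °C.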
Rab9 promoter act: Rab9 promoter activation; Huh7 Rab9 promoter-luciferase reporter, luminescence, 24 h; Potency, µM (highest dose often 9.22 µM), for inactives: at the highest dose activation, negative = inhibition, hits mostly activators; hit rate 2.8% among 320,000; note: % of control where 0% means no effect; nearly all actives have a fitted effect of over 60% in size
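Cell-based reporter: Huh7 stable for Rab9 promoter-driven luciferase, plated in reduced-serum medium with 10% FBS at 1500 cells/well, compound-treated 24 h at 37 °C, luminescence read after 10 min reagent.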
uPA surface inh: cell surface uPA generation inhibition. hit rate 0.31% among 330,000. cell surface uPA generation assay, qHTS. Potency, µM (doses to about 38.3 µM), for the others: top-dose activity change, negative = inhibition, usual class: inhibitors. AID 540303; active = well fitted inhibition curve with a large enough effect; inconclusive = small, poorly fitted or top-dose-only effect; inactive = no such curve, though single readings can be large or run the other way; tested in mouse RAW 264.7 cells; note: % is set by controls: 0 for no effect and ±100 for the full control effect; nearly all actives have a fitted effect of over 55% in size
SMN2 splice up: SMN2 splice variant enhancement; hit rate 2.8% among 210,000; Potency, µM (highest dose often 46.1 µM), inactives show at the top dose activity change, positive = activation, usual class: activators; AID 1458; HEK293 SMN2-luciferase splicing reporter, luminescence, 30-36 h; note: % of control where 0% means no effect; nearly all actives have a fitted effect of over 55% in size
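qHTS luciferase splicing reporter: luminescence rises when SMN2 exon 7 is included in transfected HEK293 cells. Compound exposure lasted 30-36 h at 37C, with 4.5 mM final sodium butyrate as control, followed by a ONE-Glo read.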
NPC1 promoter act: activators of NPC1 promoter; Huh7 NPC1 promoter luciferase reporter, 24 h; Potency, µM (series often up to 9.22 µM), for the others: top-dose activation, most hits filed as activators; hit rate 2.4% among 320,000; note: % of control where 0% means no effect; nearly all actives have a fitted effect of over 60% in size
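In 1536-well qHTS, Huh7 cells harboring an NPC1 promoter–luciferase construct received compound for 24 h; activation was quantified by luminescence following luciferase reagent addition.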
FLuc counter: counter-screen for miR-21 project: firefly luciferase inhibitors or activators | P08659 | purified FLuc, Km substrates, luminescence inhibition | Potency, µM (top dose mostly 57.5 µM), for inactives: at the top dose activity change, negative = inhibition, actives largely listed as inhibitors | hit rate 6.9% among 360,000 | AID 588342;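 note: plate controls were vehicle for no effect and reference inhibitor for full effect; nearly all actives have a fitted effect of over 55% in size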
Target sequence (P08659 whole entry, looked up): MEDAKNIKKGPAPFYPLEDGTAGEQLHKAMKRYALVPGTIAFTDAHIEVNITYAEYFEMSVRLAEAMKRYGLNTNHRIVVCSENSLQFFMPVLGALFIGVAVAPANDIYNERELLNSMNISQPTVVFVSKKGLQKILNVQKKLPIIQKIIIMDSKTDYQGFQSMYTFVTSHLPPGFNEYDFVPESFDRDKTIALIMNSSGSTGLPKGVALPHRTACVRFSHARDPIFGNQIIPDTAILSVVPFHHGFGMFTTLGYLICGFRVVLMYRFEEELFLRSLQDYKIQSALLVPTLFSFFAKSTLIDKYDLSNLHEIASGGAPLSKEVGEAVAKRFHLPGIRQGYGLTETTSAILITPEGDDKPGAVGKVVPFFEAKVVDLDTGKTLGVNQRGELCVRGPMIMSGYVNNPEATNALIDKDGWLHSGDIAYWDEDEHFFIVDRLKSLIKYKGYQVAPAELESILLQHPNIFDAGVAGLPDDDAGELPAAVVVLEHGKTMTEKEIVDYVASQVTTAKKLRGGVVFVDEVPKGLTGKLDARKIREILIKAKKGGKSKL
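Purified P. pyralis luciferase (10nM final) with 10uM D-luciferin and 10uM ATP (Km levels) in 50mM Tris acetate pH 7.5, 10mM Mg acetate, 0.01% Tween-20, 0.05% BSA; qHTS 6-point titration, ~60 µM downward; luminescence read.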
Numbers without * were called inactive; ? = inconclusive; · = not tested or not shown; [ ] = dose if it differs, or a comment. Most compounds without a hit are left out; they make up all but 7.3% or so of the library. Unless noted, calls come from the whole dose curve; as a rule, active = well fitted curve in the direction sought with a large enough effect; inconclusive = small, poorly fitted or top-dose-only effect, or another doubt; inactive = no such curve, though single readings can be large; an effect the other way counts as inactive or inconclusive. Potency is the fitted concentration of half-maximal effect.

SMILES	ELG1 genotoxic	Rab9 promoter act	uPA surface inh	SMN2 splice up	NPC1 promoter act	FLuc counter
C(=N\n1cnnc1)/c1nc2ccccc2[nH]1	0%	10%	2%	-7%	6%	1%
CCOCCCNC(=O)C1CCCN(Cc2nc(-c3ccc(CC)cc3)oc2C)C1 (centres undefined)	·	·	·	-33%	·	4%
COc1ccc(-n2cc(-c3ccc(Cl)cc3)[nH]c2=S)cc1	6%	1.3µM*	-1%	·	28%	-12%
COc1cc(C2CC(=O)N(Cc3cccc(F)c3)c3ccccc3S2)cc(OC)c1OC (centres undefined)	·	·	·	-15%	·	-12%
Oc1ccc(N2CCN(Cc3c(-c4ccccc4)nc4ccccn34)CC2)cc1	-5%	0%	5%	·	1%	2%
CCCSc1ccc2nc(-c3ccccc3)cn2c1	?	0.45µM*	-10%	·	0.71µM*	0.085µM*
O=C(/C=C/c1ccccc1)Nc1cccc(S(=O)(=O)Nc2ccccc2F)c1	-3%	-3%	1%	12%	-2%	6.7µM*
Cc1cc(C)nc(Nc2n[nH]c(-c3cccc4ccccc34)n2)n1	3%	30%	19%	-12%	26%	12µM*
O=C(Nc1ccc(F)cc1)c1ncn(-c2ccccc2)n1	·	·	·	14µM*	·	11µM*
O=C(COC(=O)c1ccccc1Cc1ccccc1)Nc1ccc(SC(F)F)cc1	?	2.8µM*	2%	·	?	6µM*
Cc1cc(NC(=O)c2ccc(NC(=O)CCS(=O)(=O)c3cccs3)cc2)ccc1Br	·	·	·	16µM*	·	-2%
O=C(CC(c1ccco1)S(=O)(=O)c1ccccc1)c1ccc(F)cc1 (centres undefined)	1%	-1%	·	13%	0%	19µM*
COC(=O)c1ccc(C2NC(=O)c3c(sc(C)c3C)N2)cc1 (centres undefined)	2%	3%	8%	·	-3%	?
O=C(NCC1CCCO1)c1cn(-c2ccccc2)nc1-c1ccc(F)cc1 (centres undefined)	-2%	7%	0%	·	3%	11µM*
COc1ccc(C(=O)N2CC(=O)Nc3ccc(C)cc3C2c2ccc(F)cc2)c(OC)c1 (centres undefined)	·	·	·	3%	·	-12%
CCN(CC(=O)NCc1ccc(Cl)cc1)C(=O)Cc1ccccc1[N+](=O)[O-]	?	3.5µM*	3%	·	2.5µM*	?
Cc1oc(/N=C/c2ccccc2)c(C#N)c1C	1%	4%	-3%	·	2%	12µM*
CCCC(=O)NCCc1nc2ccccc2n1Cc1c(F)cccc1Cl	·	·	·	-11%	·	-2%
Cc1ccc2nc(-c3ccc(NC(=O)CN4CCN(C(=O)c5ccco5)CC4)cc3)sc2c1	?	?	-14%	?	?	4.8µM*
CCCn1nnc(NC(=O)c2ccc3ccccc3c2)n1	3%	?	3%	·	?	15µM*
CCc1ccc(/C=C2\SC(=S)N(CCC(=O)NCCCN3CCOCC3)C2=O)cc1	9%	-14%	-4%	·	15%	6.7µM*
Cc1cc(NC(=O)N2CC=C(c3c[nH]c4ccccc34)CC2)ccc1Br	·	·	·	·	·	-17%
O=C(Nc1ccc(OC(F)(F)F)cc1)c1noc2c1CCCC2	·	·	·	8.9µM*	·	?
c1ccc(-c2noc(-c3ccno3)n2)nc1	9%	28%	18%	·	16%	-10%
Cc1ccc(C(=O)COc2ccccc2N2C(=O)c3ccccc3C2=O)cc1	?	?	3%	20µM*	?	-3%
SMILES	ELG1 genotoxic	Rab9 promoter act	uPA surface inh	SMN2 splice up	NPC1 promoter act	FLuc counter
CCn1cc(S(=O)(=O)c2cccc(C)c2)c(=O)c2cc(F)c(N3CCCC(C)C3)cc21 (centres undefined)	·	·	·	·	·	-1%
Cc1cc(C(=O)Nc2nc3ccc(S(C)(=O)=O)cc3s2)c(C)o1	8.2µM*	3.2µM*	-23%	5.6µM*	?	0.85µM*
O=C(c1ccco1)N1N=C(c2ccc3nccnc3c2)CC1c1ccccc1 (centres undefined)	6%	17%	6%	0%	-8%	17µM*
O=C(/C=C/c1ccc(-c2ccccc2[N+](=O)[O-])o1)c1ccccc1	13%	3%	-15%	-20%	16%	24µM*
CCC1CCc2c(sc(NC(=O)c3ccco3)c2C(N)=O)C1 (centres undefined)	?	2.8µM*	-1%	18µM*	?	1.3µM*
O=C(NCc1nc2ccccc2[nH]1)C1CCCCC1	3%	-3%	-4%	2%	3%	4%
COc1cc(C)ccc1OCCCOc1ccccc1Cl	?	3.5µM*	11%	13µM*	2.8µM*	6.7µM*
O=C(Nc1cccc(O)c1)c1noc2c1CCCCC2	?	?	?	10%	?	0.95µM*
COC(=O)[C@]1(C)N[C@H](CN(C)S(=O)(=O)c2ccc(C)cc2)[C@@H]2C(=O)N(Cc3ccccc3)C(=O)[C@@H]21	0%	·	0%	·	·	·
Cc1sc(=NC(=O)c2ccco2)n(C)c1-c1ccc(Cl)cc1	11%	2.8µM*	-21%	24%	2.5µM*	5.4µM*
CC1(C)CCCN(Cc2c(O)ccc3c(=O)c(-c4nc5ccccc5s4)c(N)oc23)C1	?	?	0%	·	11%	6µM*
COc1ccccc1C(=O)NCCC(=O)NCC1CCCO1 (centres undefined)	3%	0%	-16%	·	-2%	3%
O=C(O)c1ccc(-c2ccc(/C=N/Nc3ccc([N+](=O)[O-])cc3)o2)cc1	0%	22%	3%	·	23%	17µM*
COC(=O)c1ccc(OC)c(Cn2c(=O)n(-c3ccc(C)cc3)c(=O)c3c2cnn3C)c1	·	·	·	-2%	·	-3%
CCC(NC(=O)Cc1c(C)c2cc3c(cc2oc1=O)OC(C)(C)CC3)C(=O)O (centres undefined)	10%	2µM*	-7%	·	3.2µM*	21µM*
CC(=O)N(C)c1nc(-c2ccc(Cl)cc2)cs1	4%	3.5µM*	11%	-7%	?	?
CN(C)c1ccc(CNC(=O)CCn2c(=O)c3cccn3c3ccc(F)cc32)cc1	·	·	·	·	·	0%
COc1ccc(N(C)C(=O)c2cc(S(=O)(=O)N3CCc4ccccc43)cn2C)c(OC)c1	·	·	·	·	·	-9%
O=C(c1ccc(NC(=O)C2(c3ccccc3)CCCC2)cc1)N1CCOCC1	-5%	-1%	12%	·	-1%	-3%
COc1ccc(CNC(=O)C2COc3ccccc3O2)cc1 (centres undefined)	14%	?	0%	13µM*	?	?
COc1c(C=O)c(O)cc2c1C(=O)c1ccccc1C2=O	·	·	·	-1%	·	·
COc1ccccc1-c1sc2cc3c(cc2c1C#CC1(O)CCCCC1)OCO3	-2%	-2%	7%	·	8%	-2%
